From PubChem
The full list was thinned out, with hits kept by preference.
IL-1B inflam inh: qHTS for Inhibitors of Inflammasome Signaling: IL-1-beta AlphaLISA Primary Screen. THP-1 LPS/ATP IL-1B secretion, AlphaLISA, 16 h; active compounds read low. activity change, % at 57.5 µM. 360,000 tested, 4.7% active. AID 743279, 2014; in the data active means activity change below about -50%; inconclusive means mostly about -30% to -49%
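THP-1 cells pretreated 1 hr with compounds (up to 57.5 uM final), then stimulated with LPS (250 ng/mL final) plus ATP (1.25 mM final); secreted IL-1B measured by AlphaLISA after 16 hr, decreased signal indicating inhibition.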
HT1080 IDH1KD tx: qHTS for induction of synthetic lethality in tumor cells producing 2HG: qHTS for the HT-1080-IDH1KD cell line | AID 686971, 2013 | Potency, µM (doses to about 46.1 µM), inactives show top-dose activity, negative = toxicity, most hits filed as cytotoxic | 360,000 tested, 2% active | HT-1080 IDH1 knockdown viability, ATP luminescence, 48 h;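 further: potency means the concentration at half of the fitted maximal effect; 0% = DMSO wells and -100% = cell-free medium wells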
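Viability of IDH1-knockdown HT-1080 fibrosarcoma cells was assessed by CellTiter-Glo after 48 h at 37 °C with titrated compound; concentration-effect curves were classified by fit quality and response size.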
HT1080-NT tox: qHTS for induction of synthetic lethality in tumor cells producing 2HG: qHTS for the HT-1080-NT fibrosarcoma cell line. AID 686970, 2013. HT-1080-NT fibrosarcoma viability, CellTiter-Glo ATP luminescence, 48 h. 360,000 tested, 1.6% active. Potency, µM (titrated, usually from 46.1 µM), inactives show at the highest dose activity, negative = less viability, actives largely listed as cytotoxic;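 further: NT is the 2HG producing partner of a matched IDH1 knockdown line; potency means the concentration at half of the fitted maximal effect; 0% = DMSO-treated cells and -100% = media-only wells without cells; nearly all actives have a fitted effect of over 55% in size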
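750 cells/well, RPMI + 5% FBS; 2 h settle, compound pin-transfer, 48 h at 37 degrees C. CellTiter-Glo 10 min RT, luminescence. Normalized to DMSO and media-only wells.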
DT40 TDP1 CPT: qHTS for Inhibitors of human tyrosyl-DNA phosphodiesterase 1 (TDP1): qHTS in cells in presence of CPT; chicken DT40 Tdp1-/-;hTDP1 cells + 20 nM CPT, ATP luminescence, 48 h; 420,000 tested, 12% active; Potency, µM (titrated, usually from 46.2 µM), without a hit: top-dose activity change, negative = growth inhibition, most hits filed as inhibitors; further: potency means the concentration at half of the fitted maximal effect; nearly all actives have a fitted effect of over 55% in size
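Chicken DT40 Tdp1-/- cells stably complemented with human TDP1 were seeded at 400 cells/well in medium containing 20 nM camptothecin, exposed to pin-transferred compounds, and grown at 37 °C for at least 48 hr. Viability was read as ATP luminescence.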
ALOX12 inh: Primary qHTS assay for inhibitors of human arachidonate 12S-lipoxygenase (ALOX12): Round 2 | AID 1671190, 2021 | 580,000 tested, 1.1% active | Polyunsaturated fatty acid lipoxygenase ALOX12 (Homo sapiens), P18054 | Potency, µM (series often up to 108 µM), for inactives: at the top dose activity change, negative = inhibition, hits mostly inhibitors | purified 12hLO, xylenol orange hydroperoxide absorbance; further: potency means the concentration at half of the fitted maximal effect
Target sequence (P18054 whole entry, looked up): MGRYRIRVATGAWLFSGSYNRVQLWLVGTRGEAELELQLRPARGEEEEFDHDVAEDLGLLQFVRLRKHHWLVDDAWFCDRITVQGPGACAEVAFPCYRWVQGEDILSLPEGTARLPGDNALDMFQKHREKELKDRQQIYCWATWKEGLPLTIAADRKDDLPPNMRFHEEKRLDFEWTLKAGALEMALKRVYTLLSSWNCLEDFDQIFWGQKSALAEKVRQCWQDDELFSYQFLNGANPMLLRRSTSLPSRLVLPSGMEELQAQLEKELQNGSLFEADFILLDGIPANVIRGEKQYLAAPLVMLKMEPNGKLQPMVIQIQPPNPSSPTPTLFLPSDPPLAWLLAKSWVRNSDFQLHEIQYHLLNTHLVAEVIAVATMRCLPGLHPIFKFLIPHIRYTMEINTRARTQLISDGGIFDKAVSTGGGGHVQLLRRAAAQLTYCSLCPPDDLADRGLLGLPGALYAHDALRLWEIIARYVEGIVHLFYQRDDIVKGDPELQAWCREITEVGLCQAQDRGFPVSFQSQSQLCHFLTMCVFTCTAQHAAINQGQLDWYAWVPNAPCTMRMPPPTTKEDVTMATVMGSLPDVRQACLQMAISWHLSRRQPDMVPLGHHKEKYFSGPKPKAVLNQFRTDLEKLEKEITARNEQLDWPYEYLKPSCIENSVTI
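Hydroperoxide product was detected by ferrous iron/xylenol orange as the 573 to 405 nm absorbance ratio. Arachidonic acid at 40 uM (final) was turned over for 30 min at room temperature by 150 nM human 12hLO, pH 7.0 Hepes buffer, after 15 min compound preincubation.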
DT40 TDP1 no CPT: qHTS for Inhibitors of human tyrosyl-DNA phosphodiesterase 1 (TDP1): qHTS in cells in absence of CPT | DT40 Tdp1-/- hTDP1 cells, no CPT, ATP luminescence, 48 h | Potency, µM (series often up to 46.2 µM), without a hit: at the highest dose activity change, negative = growth inhibition, actives largely listed as inhibitors | 420,000 tested, 15% active; further: potency means the concentration at half of the fitted maximal effect; nearly all actives have a fitted effect of over 55% in size
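Chicken DT40 Tdp1-/- cells complemented with human TDP1, screened without camptothecin (DMSO vehicle only), 400 cells/well. Compounds pin-transferred, cells incubated at 37 °C for at least 48 hr. Growth read as ATP-dependent luminescence (CellTiter-Glo, 30 min at RT).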
Starred values were filed as active, the others as inactive; ? = inconclusive; . = no result given; [ ] = another dose, or the depositor's remark. Unless noted, the call rests on the fitted dose curve; in most records, active means well fitted curve in the direction sought with a large enough effect; inconclusive means small, poorly fitted or top-dose-only effect, or another doubt; inactive means no such curve, though single readings can be large; an effect the other way counts as inactive or inconclusive. Unless noted, on the % scale 0 is the no-effect control and ±100 the full control effect.

SMILES	IL-1B inflam inh	HT1080 IDH1KD tx	HT1080-NT tox	DT40 TDP1 CPT	ALOX12 inh	DT40 TDP1 no CPT
COC(=O)c1ccc(Oc2ccc(C(=O)OC)cc2)cc1	.	.	.	.	-17.1%	.
NC(=S)Nc1cc(Cl)ccc1Cl	-0.7	7.8%	12.2%	14.6µM*	?	13µM*
Oc1ccc2ccccc2c1C=NC12CN3CCN(CN(C3)C1)C2	24.6	-4.9%	-2.0%	13µM*	7.8%	?
COc1ccc(-n2nc(C(=O)N3CCCCC3C)c3c4ccccc4n(C)c3c2=O)cc1Cl (configuration not stated)	.	.	.	?	-20.2%	?
CCCCNC(=O)C[C@@H]1C[C@@]2(C(=O)OC)CC(C)(C)CC=C2N(CCc2ccc(OC)c(OC)c2)C1=O	?	3.8%	1.0%	?	-42.9%	?
Cc1cccc(/C=C/C(=O)c2ccc([N+](=O)[O-])o2)c1	-100.4*	?	-19.8%	0.581µM*	?	0.651µM*
Cc1cccc(OCC(=O)Nc2ccc3c(c2)N(C)C(=O)c2ccccc2S3)c1	.	.	.	10.3µM*	-4.9%	10.3µM*
CNC(=O)Cc1ccc(NC(=O)C2CCCCC2)cc1	.	.	.	.	44.0%	.
COc1ccc(OC)c(NS(=O)(=O)c2ccc(-c3cnc(C)o3)cc2)c1	.	.	.	.	4.1%	.
O=C(CSc1ccc2ccccc2n1)N/N=C/c1ccccc1O	299.3	?	?	5.17µM*	-2.7%	5.8µM*
COc1cccc(NC(=O)c2cnc(SCC(=O)N3CCOCC3)n(C)c2=O)c1	.	.	.	14.6µM*	5.5%	14.6µM*
CC(C)(C)c1ccc(N/N=C(\C#N)S(=O)(=O)C(C)(C)C)cc1	?	?	23.1µM*	4.61µM*	-15.9%	?
CCCn1nnnc1CN1CCC(C(=O)c2ccc3c(c2)OCCO3)CC1	.	.	.	.	0.0%	.
COc1ccc2c(c1OC)C(=O)N1N=C(c3ccc(Cl)cc3)CC21 (configuration not stated)	-81.9*	2.9%	5.4%	-1.6%	-19.6%	?
CCCc1ccc(-c2cc(C(=O)NCc3cnn(C)c3)c3ccccc3n2)cc1	.	.	.	.	-5.4%	.
O=C1CN(C(=O)COC(=O)c2ccc(N3CCCCCC3)c([N+](=O)[O-])c2)c2ccccc2N1	21.6	-3.2%	-4.6%	2.6%	-7.5%	-25.8%
O=C(CN1CCCCC1c1nc2ccccc2s1)NC(=O)Nc1ccc2c(c1)OCO2 (configuration not stated)	.	.	.	.	-4.6%	.
Cc1cccc(C)c1NC(=O)CN1CCN(C(=O)c2cc(C3CC3)nn2-c2ccccc2)CC1	-14.0	-3.5%	2.4%	-24.7%	-2.5%	?
CCCN(CCC)C(=O)c1cc([N+](=O)[O-])cc2c1-c1ccc([N+](=O)[O-])cc1C2=C(C#N)C#N	0.0	8.3%	15.5%	5.17µM*	106.7%	2.91µM*
Cc1ccccc1-c1cc(C(=O)NCc2cccc(C(F)(F)F)c2)nn1CC1CC(c2cccc([N+](=O)[O-])c2)=NO1 (configuration not stated)	-0.6	3.3%	0.0%	?	1.3%	23.1µM*
CCCC(=O)Nc1nnc(Cc2ccccc2F)s1	.	.	.	.	2.8%	.
O=C(Cc1ccccc1)NCC1CN(C(=O)C2CCOCC2)CC12CN(c1ccccc1)C2 (configuration not stated)	.	.	.	.	59.3%	.
COc1cc2nc(SCc3ccc(C(F)(F)F)cc3)n(Cc3cccs3)c(=N)c2cc1OC	-5.8	-1.7%	0.1%	-5.4%	-15.1%	20.9%
Cc1ccc(C)c(N2CCN(C(=O)CN3C(=O)CSc4c3c(C)nn4-c3ccccc3)CC2)c1	.	.	.	18.4µM*	-20.1%	25.9µM*
COc1cccc(C(c2sc3nc(C)nn3c2O)N2CCc3ccccc3C2)c1 (configuration not stated)	22.9	2.6%	21.0%	?	31.6µM*	?
SMILES	IL-1B inflam inh	HT1080 IDH1KD tx	HT1080-NT tox	DT40 TDP1 CPT	ALOX12 inh	DT40 TDP1 no CPT
CCOc1cc(NC(=S)NCC2CCCO2)c(OCC)cc1NC(=O)CC (configuration not stated)	11.6	-0.1%	?	8.6%	-21.3%	13.5%
CCCN(CCC)S(=O)(=O)c1ccc(C(=O)Nc2cccc(-c3nc4ccccc4[nH]3)c2)cc1	.	.	.	4.61µM*	-20.2%	4.61µM*
COC(=O)c1cccc(NC(=O)c2ccc(OC)c(Cl)c2)c1	-72.1*	?	5.7%	2.6%	?	?
Cn1cnc2c1c(=O)n(CC(=O)NC13CC4CC(CC(C4)C1)C3)c(=O)n2C	.	.	.	.	12.5%	.
Cc1cc(C)cc(N(C(=O)c2ccc(Br)o2)C2C=CS(=O)(=O)C2)c1 (configuration not stated)	-9.2	5.8%	18.3%	-1.3%	-10.5%	?
CCc1ccc(C(=O)Nc2cccc(C(C)=O)c2)cc1S(=O)(=O)N1CCOCC1	.	.	.	.	5.7%	.
CCN(Cc1ccncc1)Cc1nc(Cc2ccccc2Cl)no1	23.3	-17.0%	?	?	1.8%	13µM*
CC1(C(=O)Nc2ccc(Cl)c(Cl)c2)CCN1Cc1cc2ccccc2o1 (configuration not stated)	0.0	2.0%	17.7%	-14.1%	-0.6%	-23.5%
O=C(Nc1cccc(Cl)c1)c1ccc(Cn2c(=O)c3cccn3c3cccnc32)cc1	.	.	.	.	20.2%	.
Cc1ccc(CNC(=O)CN2C(=O)NC(C)(c3ccc(Cl)cc3)C2=O)cc1 (configuration not stated)	-51.8*	-2.1%	-6.4%	-17.8%	?	-18.2%
O=C(CCc1nc2sc3c(c2c(=O)[nH]1)CCCC3)N1CCCCC1	.	.	.	.	15.5%	.
Cn1c(=O)c2c(nc(NCc3ccco3)n2C/C=C/c2ccccc2)n(C)c1=O	-62.1*	-25.5%	-28.9%	1.46µM*	-12.7%	0.651µM*
CCOC(=O)[C@@H]1[C@H]2COc3ccc(Br)cc3[C@@H]2N2C(=O)N(c3ccc(C(F)(F)F)cc3)C(=O)[C@@]12C	12.8	-2.0%	2.6%	20.6µM*	-2.5%	23.1µM*
O=S(=O)(c1ccccc1)c1nc(-c2cccs2)oc1SCc1ccccc1Cl	.	.	.	?	-29.9%	?
Cc1nc(C)c(C(=O)N2CCCCCCNC(=O)[C@@H]3CCCC[C@@H]32)s1	.	.	.	.	12.5%	.
COC(=O)[C@@]12C[C@@H](CC(=O)NCc3ccc(OC)c(OC)c3)C(=O)N(Cc3ccccc3)C1=CCC(C)(C)C2	-17.6	-9.9%	-9.9%	18.4µM*	-27.9%	?
